# Source: PubChem BioAssay (National Center for Advancing Translational Sciences (NCATS))
# Rows were chosen to be rich in hits. Some 21% of all compounds tested hit in one or more screens of this group.
# Cycloheximide cs = Cycloheximide Counterscreen for Small Molecule Inhibitors of Shiga Toxin | cell reporter, cycloheximide protein synthesis inhibition counterscreen | max response, % | 300,000 tested, 12% active | AID 2314, 2010; in the data active = max response mostly above about 13%, no sharp cut-off; inactive = mostly below about 14%; note: read at 38.3 µM for the half of the compounds with a filed dose; 0% is about no effect
# Pf growth 96h = Primary qHTS for delayed death inhibitors of the malarial parasite plastid, 96 hour incubation; Potency, µM (highest dose often 28.7 µM), without a hit: at the top dose activity change, negative = inhibition, actives largely listed as inhibitors; P. falciparum luciferase reporter growth, 96 h; 320,000 tested, 6.9% active; active = well fitted inhibition curve with a large enough effect; inconclusive = small, poorly fitted or top-dose-only effect, or another doubt; inactive = no such curve, though single readings can be large or run the other way; note: potency is the fitted concentration of half-maximal effect; % is set by controls: 0 for no effect and ±100 for the full control effect
#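 Compounds incubated with erythrocytes infected by luciferase-expressing P. falciparum (2% hematocrit, 0.05% parasitemia final) for 96 hours, 37 C in 5% CO2. Growth inhibition scored as decreased luciferase luminescence.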
# SARS PLP yeast = qHTS of Yeast-based Assay for SARS-CoV PLP; 330,000 tested, 0.19% active; Potency, µM (highest dose often 32.9 µM), inactives show at the top dose activity, positive = growth rescue, most hits filed as activators; S. cerevisiae expressing SARS-CoV PLpro, growth rescue; note: potency is the fitted concentration of half-maximal effect; 0% is about no effect; nearly all actives have a fitted effect of over 55% in size
# Shiga inhibitor = A qHTS for Small Molecule Inhibitors of Shiga Toxin | Vero cells, Shiga toxin protein synthesis inhibition reporter | inhibition, % at 38.7 µM | 290,000 tested, 9.2% active | AID 2315, 2010; in the data active = inhibition mostly above about 28%, no sharp cut-off; inactive = mostly below about 43%; note: 0% is about no effect
# NS1 function inh = qHTS Assay for Inhibitors of Influenza NS1 Protein Function; AID 2326, 2010; Potency, µM (series often up to 46.1 µM), inactives show top-dose activity, positive = more growth; 270,000 tested, 0.4% active; note: potency is the fitted concentration of half-maximal effect; actives are rising curves; nearly all actives have a fitted effect of over 50% in size
#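 Read-out: OD600 growth recovery of NS1-expressing budding yeast. Cells grown overnight at 30C in -URA glucose medium, washed, resuspended and diluted 1:100 in 2% galactose assay medium, pH 6.0. Same strain lacking NS1 served as positive control.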
# Pf growth 48h = Primary qHTS for delayed death inhibitors of the malarial parasite plastid, 48 hour incubation. 310,000 tested, 5.9% active. Potency, µM (series often up to 28.7 µM), for the others: at the top dose activity change, negative = inhibition, actives largely listed as inhibitors. P. falciparum luciferase growth in erythrocytes, 48 h; active = well fitted inhibition curve with a large enough effect; inconclusive = small, poorly fitted or top-dose-only effect, or another doubt; inactive = no such curve, though single readings can be large or run the other way; note: potency is the fitted concentration of half-maximal effect; % is set by controls: 0 for no effect and ±100 for the full control effect
#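 Firefly luciferase activity from engineered P. falciparum reports growth; inhibitors lower the luminescent signal. Cultures contained 2% hematocrit erythrocytes at 0.1% final parasitemia.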
# * = called active by the depositor; i = inactive; u = inconclusive; x = no result shown; [ ] = dose if it differs, or a comment. Unless noted, calls come from the whole dose curve.
SMILES,Cycloheximide cs,Pf growth 96h,SARS PLP yeast,Shiga inhibitor,NS1 function inh,Pf growth 48h
O=C(Oc1ccccc1/C=C\C(=O)c1cc2ccccc2o1)c1cccc(F)c1,37*,-1%,-7%,41*,2%,20%
O=C(Nc1ccccc1OC(F)F)c1ccccc1,10,x,-20%,-9,-13%,16%
COc1cccc(C(=O)Nn2cnnc2)c1,11*,u,1%,34,2%,21%
CC(NCc1ccccc1O)C12CC3CC(CC(C3)C1)C2 (stereo not given),-3,0.1µM*,0%,1,-8%,0.066µM*
Cc1cc(C)nc(NC(=O)CSc2nn(-c3ccccc3)c(=S)s2)n1,-1,62%,1%,-2,1%,57%
Nc1nc(NCC2CCC(CNS(=O)(=O)c3cccc4ccccc34)CC2)nc2ccccc12 (stereo not given),-7,x,x,-15,x,x
COc1ccc(NC(=S)NCCc2ccc(Cl)cc2)c(OC)c1,-1,u,15%,-13,2%,-12%
CCOC(=O)c1nn(-c2ccccc2)c(=O)cc1OCC(=O)Nc1ccccc1OCC,x,10%,3%,x,x,4%
COc1ccc(OC)c(/C(O)=C/C(=O)C(=O)Nc2ccccc2OC)c1,2,15µM*,13%,27,28%,x
CN(CC(=O)Nc1ccccc1Cl)CC(=O)Nc1ccccc1[N+](=O)[O-],-2,5%,0%,-6,x,-17%
C#CCONC(=O)c1cc(OCC(F)(F)F)ccc1OCC(F)(F)F,-3,21%,0%,-14,7%,10%
CC(C)OCCCN(C)C1CCN(S(=O)(=O)c2ccc(-c3cc(C(F)(F)F)no3)s2)CC1,-2,u,11%,-4,6%,12µM*
Cc1ccc(NC(=O)c2csc(-c3ccccc3)c2C)cc1,54*,i,-7%,199*,-2%,194%
COc1ccc(C(c2nnnn2CC2CCCO2)N2CCN(c3ccccc3)CC2)cc1 (stereo not given),-4,34%,-8%,2,-10%,u
O=C(c1ccc(-c2ccccc2)c(F)c1)C1CCCN(CCO)C1 (stereo not given),15*,12%,0%,68,2%,u
CC(=O)Nc1ccc(-c2nnn(CC(=O)c3ccc(F)cc3)n2)cc1Cl,-2,13µM*,-1%,-2,-2%,u
O=C(Nc1ccc(F)cc1)c1ccccc1CC[N+](=O)[O-],1,-3%,3%,-5,-5%,1%
CCOc1ccc(/C=N/NC(=O)C(OC)c2ccccc2)cc1 (stereo not given),1,9.3µM*,4%,-12,x,u
O=c1c2ccccc2nnn1Cc1ccccc1Cl,10,u,-2%,7,-6%,7%
O=C(COC(=O)C1CCN(c2ccc(C(F)(F)F)cn2)CC1)Nc1cccc(F)c1,x,102%,0%,x,x,5%
Cc1nn(-c2ccc(C(=O)O)cc2)c(C)c1Oc1ccccc1O,-2,-25%,1%,-6,1%,x
Cc1c(C(=O)NCCN2CCCC(O)C2)oc2c(F)cccc12 (stereo not given),-4,-20%,-4%,10,7%,36%
CCN1/C(=C2\OC(=S)N(C)C2=O)Sc2ccccc21,14*,21%,9%,40*,6%,34%
CCOc1ccc(C(=O)N2CCC(C(=O)c3ccc4c(c3)OCCO4)CC2)cc1,0,69%,15%,-12,u,-16%
COc1ccc(C(=O)N(Cc2ccccc2)c2cccc(C)c2)cc1,21,9%,3%,24*,-5%,38%
Nn1cnnc1SCC(=O)Nc1ccc(C2CCCCC2)cc1,50*,-22%,4%,81*,-15%,113%
CCCCN(CC)CCNC(=O)CCC(=O)Nc1ccc2nc(N3CCN(C)CC3)cc(C)c2c1,-2,-13%,-1%,29,x,u
CC(=O)N1CCN(c2ccc(NC(=O)C(C)Oc3ccc(Cl)cc3Cl)cc2)CC1 (stereo not given),4,u,-20%,-10,0%,x
COc1cc(OC)cc(C(=O)N[C@H](C(=O)OCC(=O)NC(=O)c2cccn2C)C(C)C)c1,-7,17%,0%,-13,x,-32%
